In the supplement of paper PMC7156485:

Test system: HCC1569
Test: H1.0 immunofluorescence intensity relative to DMSO (% of DMSO); higher = stronger H1.0 induction, active = 140 or more
Settings: concentration: 10 µM; 24 h
Procedure, shortened: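 Six fields per well were imaged at ×10 after the cells were fixed in 3.7% formaldehyde and stained with a rabbit anti-H1.0 antibody, an AlexaFluor 647 secondary and DAPI. The HCC1569 and TDF cells had been plated at 800 per well in 384-well plates (RPMI, 10% FBS) and treated in triplicate with compounds at 10 µM for 24 h at 37 °C. The values are the median of replicates of H1.0 nuclear intensity or cell number, as percent of the plate control. Smoothing for positional effects was applied to HCC1569 data.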
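Also: TDF is a line of transformed human dermal fibroblasts of mesenchymal origin.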

H1.0 immunofluorescence intensity, active:
O=C(Nc1cccc(Cl)c1)Nc1ncc(CCNc2ncnc3ccsc23)s1 178
CCN(CC)CCNC(=O)c1c(C)[nH]c(C=C2C(=O)Nc3ccc(F)cc32)c1C [Sunitinib] 173

H1.0 immunofluorescence intensity, inactive:
CN(C)[C@@H]1CCc2[nH]c3ccc(NC(=O)c4ccc(F)cc4)cc3c2C1.Cl 114
Cc1cc(C(C)(C)C)c(O)c(C(C)(C)C)c1 99
Cl.c1ccc(-n2c(C3=NCCN3)cc3ccccc32)cc1 101
Cl.N=c1ccn2c(n1)OC1C(O)C(CO)OC12 (stereo not drawn) [Ancitabine hydrochloride] 92
CC(N)C1CCC(C(=O)Nc2ccncc2)CC1.Cl.Cl (stereo not drawn) 90.1
NC(=O)c1ccc(N(C(N)=O)c2c(F)cccc2F)nc1-c1ccc(F)cc1F 90.2
CC(C)N=c1cc2n(-c3ccc(Cl)cc3)c3ccccc3nc-2cc1Nc1ccc(Cl)cc1 118
CNc1nccc(-c2cccnc2Oc2cc(C(=O)Nc3cccc(C(F)(F)F)c3)ccc2C)n1 102
Cl.Cl.OCCN1CCN(CCCN2c3ccccc3C=Cc3ccccc32)CC1 106
O=C(NCCO)c1cccc(-c2cc(Nc3ccc(OC(F)(F)F)cc3)ncn2)c1 119
CCCCNc1ncc(C(=O)NCc2ccc(-n3ccnc3)cc2)c(NC2CCC(O)CC2)n1 (stereo not drawn) 104
